From PubChem BioAssay
An excerpt weighted towards active compounds, which were near 10% of everything screened.
IMPase cell inh: cell-permeable inhibitors of inositol monophosphatase (IMPase); P97697; CHO-M1 cells, IP1 accumulation, HTRF TR-FRET ratio; inhibition (IP1 accumulation), % at 46.1 µM; 120,000 tested, under 10 active; active = well fitted curve in the direction sought with a large enough effect in the signal ratio, not every such curve was filed as active; inconclusive = small, poorly fitted or top-dose-only effect, or a change in a side signal; inactive = no such curve, though single readings can be large or run the other way; the % refers to the signal ratio;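 also: cells stimulated with carbachol in lithium chloride buffer; higher means more IMPase inhibition seen as more IP1 and lower FRET ratio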
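Carbachol-driven Gq signalling in CHO-M1 cells (2000/well) generates IP1. Compounds that block IMPase raise IP1 and so reduce the FRET signal from Eu-anti-IP1 and d2-IP1 after a 10 min room-temperature lysis.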
ALDH1A1 inh: blocks purified human ALDH1A1 activity | AID 1030 | 7.3% of 220,000 active | Purified ALDH1A1, NADH fluorescence, propionaldehyde substrate | P00352 | Potency, µM (titrated, usually from 75.3 µM), actives largely listed as inhibitors
Target sequence (P00352 whole entry, looked up): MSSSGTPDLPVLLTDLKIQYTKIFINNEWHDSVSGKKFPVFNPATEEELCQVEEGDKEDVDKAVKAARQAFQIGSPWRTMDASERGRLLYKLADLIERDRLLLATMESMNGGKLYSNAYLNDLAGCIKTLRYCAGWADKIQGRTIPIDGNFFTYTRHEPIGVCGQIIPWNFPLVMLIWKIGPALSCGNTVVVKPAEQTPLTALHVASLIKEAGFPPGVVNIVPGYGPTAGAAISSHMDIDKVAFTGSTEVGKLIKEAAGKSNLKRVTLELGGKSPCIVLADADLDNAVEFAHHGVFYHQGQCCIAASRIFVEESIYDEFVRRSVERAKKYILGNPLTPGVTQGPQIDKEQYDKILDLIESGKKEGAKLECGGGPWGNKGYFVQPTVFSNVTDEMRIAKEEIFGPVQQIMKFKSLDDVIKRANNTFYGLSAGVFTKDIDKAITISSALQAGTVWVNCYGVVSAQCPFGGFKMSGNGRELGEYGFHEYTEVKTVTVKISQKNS
PNC assembly inh: perinucleolar compartment assembly inhibition. PC3M PTB-GFP, PNC prevalence imaging, 16 h; stronger effect = lower value. activity change (PNC), negative = inhibition, % at 10 µM. AID 2417. 3.1% of 140,000 active;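 active = readout at or below -70, meaning at least 70% loss of cells showing the perinucleolar compartment, a nuclear body marking cancer cells; inconclusive = readout between -30 and a set limit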
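PC3M cells stably expressing PTB-GFP, 750–1000 cells/well, treated 16 h at 37 °C with compound (23 nl of library stock), in duplicate. After paraformaldehyde fixation and Hoechst stain, imaged at 20x; PNC prevalence scored by image analysis.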
HPGD inh: inhibitors of human 15-hydroxyprostaglandin dehydrogenase (HPGD). purified HPGD, NADH fluorescence kinetic, PGE2 substrate. Potency, µM, hits mostly inhibitors. 4.3% of 150,000 active
Target sequence (P15428 whole entry, looked up): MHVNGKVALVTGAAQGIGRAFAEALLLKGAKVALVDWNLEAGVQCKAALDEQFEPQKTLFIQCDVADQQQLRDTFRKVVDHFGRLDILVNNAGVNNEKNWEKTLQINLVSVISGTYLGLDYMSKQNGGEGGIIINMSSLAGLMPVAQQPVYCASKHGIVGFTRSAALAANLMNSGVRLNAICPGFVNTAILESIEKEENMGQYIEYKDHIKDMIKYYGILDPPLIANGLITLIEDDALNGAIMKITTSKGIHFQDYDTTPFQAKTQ
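20 nM HPGD preincubated 15 min at room temperature with compound in 50 mM Tris-HCl pH 8, 0.01% Tween 20. Started with 1 mM NAD+ and 30 uM prostaglandin E2; NADH fluorescence (360/450 nm) read 5 times over 30-s intervals, last minus first.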
LMNA splice mod: modulators of lamin A splicing; Potency, µM (series often up to 46.1 µM), usual class: inhibitors; HeLa LMNA splicing GFP/RFP minigene ratio, 48 h; 0.01% of 200,000 active; AID 1487; active = well fitted inhibition curve with a large enough effect in the signal ratio, with a control signal flat, not every such curve was filed as active; inconclusive = small, poorly fitted or top-dose-only effect, or effect the other way, or a change in a side signal; the % refers to the signal ratio
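S3 HeLa cells stably expressing lamin A-EGFP splicing minigene plus DsRed2, 600 cells/well, 48 h compound exposure at 37C. Laser-scanning cytometry; analysed as GFP (500-530 nm)/RFP (575-640 nm) total intensity ratio; 0.5% DMSO vehicle.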
KinaseGlo FLuc: blocks Kinase-Glo luciferase, a counter-screen artifact. Q27757. Kinase-Glo luciferase, ATP luminescence, 8 min. Potency, µM (titrated, usually from 38.3 µM), actives largely listed as inhibitors. 0.28% of 200,000 active. AID 1379; active = well fitted inhibition curve with a large enough effect; inconclusive = small, poorly fitted or top-dose-only effect; also: nearly all actives have a fitted effect of over 60% in size
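Inhibition of Kinase-Glo luciferase light generation was assessed at 10 uM ATP in pH 7.2 imidazole buffer, with luminescence measured after eight minutes at ambient temperature.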
Hits are given with their value; i = inactive; ? = inconclusive; nt = no result given; [ ] = another dose, or the depositor's remark. Unless noted, calls follow the shape of the dose curve; as a rule, active = well fitted inhibition curve with a large enough effect (not every such curve was filed as active); inconclusive = small, poorly fitted or top-dose-only effect, or another doubt; inactive = no such curve, though single readings can be large or run the other way.

SMILES	IMPase cell inh	ALDH1A1 inh	PNC assembly inh	HPGD inh	LMNA splice mod	KinaseGlo FLuc
Cc1ccc(C(=O)CSc2nnc(-c3ccccc3)o2)cc1	i	i	-95	i	i	i
O=C(COC(=O)C12CC3CC(CC(C3)C1)C2)NC12CC3CC(CC(C3)C1)C2	i	14.1µM	i	i	i[0.0737 µM]	i
CCOC(=O)C1=C(CSc2nc(C)ccc2C#N)OC(N)=C(C#N)C1c1cccc(OC)c1OC (centres undefined)	i	28µM	?	i	i	i
CCOC(=O)c1c(NC(=O)/C=C/c2ccc(Cl)cc2)sc2c1CCC(C)C2 (centres undefined)	i	nt	nt	nt	nt	nt
CC(C)(C)c1ccc(S(=O)(=O)NCc2ccc(C(=O)N3CCOCC3)cc2)cc1	i	11µM	i	i	i	i
Cc1nc(NS(=O)(=O)c2cccs2)c2c3c(sc2n1)CCC3	i	?	i	i	i	i
O=c1c2c(-c3cccs3)csc2[nH]c(=S)n1-c1ccccc1	?	22.4µM	?	28.2µM	i	i
COC(=O)c1ccccc1NC(=O)CNc1cc(OC)c(OC)cc1C	i	10µM	?	i	?	i
CC(Oc1ccccc1)C(=O)Nc1ccc(C(=O)OCc2cc(=O)n3ccsc3n2)cc1 (centres undefined)	nt	nt	nt	nt	i	nt
CNC(=S)N/N=C(\C)c1cccc([N+](=O)[O-])c1	i	13µM	?	i	i	i
COc1cccc(S(=O)(=O)Nc2ccc(C(=O)NCc3ccco3)cc2)c1	i	28µM	i	?	i	i
COc1ccc(C2NC(=S)NC3=C2CCCC3=C2SCCS2)cc1 (centres undefined)	nt	?	nt	nt	i[9.22 µM]	i
CC(C)CN1CC[C@@]2(CCCN(C(=O)c3ccco3)C2)C1	nt	0.447µM	nt	i	nt	i
O=C(Nc1ccon1)c1cc2c(s1)CCCC2	i	i	i	28µM	i	i
CCCCCCOc1ccc(N2C(=O)CC(N3CCC(C(=O)OCC)CC3)C2=O)cc1 (centres undefined)	i	?	?	i	i	i
COc1ccccc1CNC(=O)CN1C(=O)CCn2nc(-c3ccccc3)cc21	nt	nt	nt	nt	i	nt
Cc1cccc2c(=O)cc(CSCC(=O)Nc3ccc(Cl)cc3)[nH]c12	nt	nt	nt	nt	i	nt
COc1c(Cl)cc(C(=O)Nc2ccccc2-c2ccccc2)cc1Cl	i	13µM	i	i	i[0.0737 µM]	i
CNc1oc(C)nc1S(=O)(=O)c1ccc(C)cc1	i	?	i	i	i	i
CCOC(=O)c1ccccc1NC(=O)CSc1nc(N)cc(N)n1	i	i	i	i	i	i
CN(C)CCNc1oc(COc2ccc(-c3ccccc3)cc2)nc1C#N	i	i	?	nt	i	nt
CN(C)c1ncc2nc(-c3cc(F)cc(F)c3)c(=O)n(C[C@H]3CCCO3)c2n1	nt	i	nt	nt	i	nt
CC1CCc2c(nc3ncnn3c2N2CCN(c3ccccc3)CC2)C1 (centres undefined)	?	?	i	i	?	i
CCCCN(CC)C(=O)c1ccc(Cl)c(Cl)c1	i	i	i	i	i	i
COc1cccc(Cn2c(=O)c(-c3cccc(Cl)c3)nc3cncnc32)c1	nt	i	nt	i	nt	i
SMILES	IMPase cell inh	ALDH1A1 inh	PNC assembly inh	HPGD inh	LMNA splice mod	KinaseGlo FLuc
CCOC(=O)c1c(C)oc2nc(C)nc(NCc3ccccc3Cl)c12	nt	nt	nt	nt	i	nt
CCOC(=O)c1ccc(NC(=O)CC2OCCN(CC)C2=O)cc1 (centres undefined)	i	1.8µM	i	i	i	i
Cc1ccc(NCCC(=O)c2cccc([N+](=O)[O-])c2)cc1	i	0.32µM	i	i	i	i
O=C1C(c2[nH]c3ccc(S(=O)(=O)O)cc3c2O)=Nc2ccc(S(=O)(=O)O)cc21	nt	?	nt	?	nt	i
O=C(c1cccs1)N1CCOCC1	i	i	i	i	i	i
O=C(CC(Nc1cccc(Cl)c1Cl)C(=O)O)c1ccccc1 (centres undefined)	nt	0.355µM	nt	nt	nt	i
COc1ccc2c(c1)c(CC(=O)OCC(=O)O)c(C)n2C(=O)c1ccc(Cl)cc1	i	i	nt	i	i	i
O=c1[nH]c2ccc(Br)cc2c(-c2ccccc2)c1CN1CCOCC1	i	?	-90.2	i	?	i
Cc1cc(Nc2ccccc2)n(-c2ccccc2)n1	i	i	i	18µM	i	i
CCN1C(=O)[C@@H]2[C@H]3C(=CC[C@@H]2C1=O)C1(OCCCO1)[C@H]1O[C@@H]1[C@H]3O	nt	1.8µM	nt	nt	nt	nt
COC(=O)C1C(=O)c2c([nH]c(C(=O)OC3CCCC3C)c2C)CC1C (centres undefined)	i	12.6µM	i	i	i	i
CC1(C)Cc2nc3sc4c(OCc5ccccc5)ncnc4c3cc2CO1	i	?	i	i	i	i
O=C(CNS(=O)(=O)/C=C/c1ccccc1)OCC(=O)N1CCC(Cc2ccccc2)CC1	i	?	-107.4	i	i	i
c1ccc(CNc2nc3ccccc3[nH]2)cc1	i	i	i	i	i	i
C/C=C(\C)[C@H](O)C[Si](C)(C)c1ccccc1	nt	i	nt	i	nt	i
CCc1c(C(=O)Nc2ccccc2)c(C)[nH]c(=S)c1C#N	i	3.5µM	i	20µM	i	i
CCn1c(-c2ccccc2)c[nH]c1=S	i	28µM	i	i	i	i
O=C(c1cc2nc(-c3ccc(F)cc3)cc(C(F)(F)F)n2n1)N1CCCCC1c1cccnc1 (centres undefined)	nt	14µM	nt	nt	?	i
Cc1cc2c(ncn2C)c(NS(=O)(=O)c2ccccc2Cl)c1C	i[1.84 µM]	i	-83	i	i	i
O=C(CN1CCN(c2ccccc2)CC1)Nc1ccc2c(c1)OCCO2	nt	i	nt	nt	i	i
Cc1ccc(O)c(C2=NOC(O)(C(F)(F)C(F)F)C2)c1 (centres undefined)	i	i	?	5µM	?	i
CCOc1ccc(N=CC2=C(O)CC(C)(C)CC2=O)cc1	i	14µM	i	i	i	i
COc1ccc(S(=O)(=O)Nc2ccc(N3CCOCC3)cc2)cc1[N+](=O)[O-]	nt	13µM	nt	nt	nt	i
COc1cc(C(=O)Nc2cc(C)ccn2)cc(OC)c1OC	i	i	i	i	i	i
Cc1ccc(NC(=O)c2ccc(NCc3ccc(F)cc3)nc2)cc1	nt	?	nt	nt	i	i
COc1cc2c(cc1OC)C(COc1ccc(C(C)C)cc1)N(C(=O)c1ccc(S(=O)(=O)N3CCCC3)cc1)CC2 (centres undefined)	nt	nt	nt	nt	i	nt
c1ccc(CCc2nn3c(-c4ccncc4)nnc3s2)cc1	i	10µM	?	5µM	i	i
CCOc1ccc(CNC(=O)C2CCN(C(=O)N3CC(CC)Oc4ccc(C)cc43)CC2)cc1OC (centres undefined)	nt	nt	nt	nt	i	nt
CCn1c(SCC(=O)N/N=C(\C)c2ccco2)nnc1-c1ccccc1	nt	11µM	nt	nt	?	i
